B1: il10ra_site1_normal_mot_HHH_b2_08186_000000021_0001_43_56_H_._HHH_b2_05014_af2_0002_0000100001_0000002_0 (protein)
chain: SSSSDEEELRELIEEAEELLERGNPEEALEVVLRALQLAFELSNAETLQRIWELLKRIATSSSSS
B2: il10ra_site1_sap_21_mot_HHH_b2_02463_af2_000000222_0001_1_19_H_._HHH_b1_01285_0001_0000200013_0000001_0_0001 (protein)
chain: SSSSDEANQEALELVVEAVRLALRGNPEEAKEVLEEARELAREGNNERLVKMIEDMLRALDSSSS
B3: il10ra_site1_sap_26_mot_HHH_b1_01707_000000240_0001_1_17_H_._HHH_b2_07405_0001_0000500060_0000001_0_0001 (protein)
chain: SSSSDQEFARLMMEALHLAFQLRDPETLRELWELYRRYAEEGDPRYEEALEELLEELRERSSSSS
B4: il10ra_site1_normal_mot_HHH_b2_03328_af2_000000127_0001_1_19_H_._f3d5fbb9806109dc41c8faca98c9de00_0001_1_0001_0000300008_0000002_0_af2pred_dldesign_0_af2pred (protein)
chain: LELSRLLSDAVITAKNPELAQRLAEVAREIAEDPSKLEELLAELLEEAKAAGDEEVVALLEKALE
B5: il10ra_site1_normal_mot_HHH_b2_06767_000000020_0001_41_56_H_._HHH_b2_06012_0001_0000200016_0000002_0_af2pred_0001 (protein)
chain: SSSSSVHEAAQLLLRVARALKEGDEELLEELRKELEELLKKLDDERARLAVRAALAAIKNFSSSS
B6: il10ra_site1_sap_27_mot_HHH_b1_06128_000000102_0001_1_20_H_._HHH_b1_02043_af2_0001_0000100004_0000002_0_0001 (protein)
chain: SSSSDVEEEVRELLEEAQRYYEEGNPQEVFRLIEEAIKVASEHGDEEAQKLVHEFLHEMFGSSSS
B7: il10ra_site1_normal_mot_HHH_b2_00984_000000042_0001_1_20_H_._HHH_b1_04863_af2_0001_0000500015_0000001_0 (protein)
chain: SSSSSDEEEELEELLEQLKKALEENDRELVAQLARRLVQLAFRLSDPEALQEAWELIRLLSSSSS
B8: il10ra_site1_normal_mot_HHH_b1_01821_000000158_0001_23_39_H_._HHH_b1_04578_0001_0000500034_0000001_1 (protein)
chain: SSSSSEFQRLAQRAVQLAFRLSDQEVLRRIWELFKRYIEEGDPRLEEELEELLEELEERGSSSSS
B9: il10ra_site1_normal_mot_HHH_b2_00277_af2_000000172_0001_1_17_H_._HHH_b1_06276_0001_0000100006_0000001_0_af2pred_0001 (protein)
chain: SSSSSSTEEEVEELLEEAKRIEDPEERSYVLTEAWALAYRLNDPELEREIEEVAKRLTSSSSSSS
B10: il10ra_site1_sap_17_mot_HHH_b2_04681_000000155_0001_43_57_H_._HHH_b2_07038_af2_0001_0000400013_0000001_0_0001_af2pred_dldesign_0_af2pred (protein)
chain: SSSSSSSDPERILALIRRALEEEDPEKARELLEEALRLAKEAGNEVAIRAAEYLLRQVSSSSSSS
B11: il10ra_site1_normal_mot_HHH_b2_03328_af2_000000127_0001_1_19_H_._HHH_b1_08499_0001_0000200023_0000001_0 (protein)
chain: SSSSDVAEEAYELSRRAAELLYQGNPEEARELLEEAEELLKERGDHVILFAVRLLLRILNSSSSS
B12: il10ra_site1_normal_mot_HHH_b2_00475_000000107_0001_44_57_H_._HHH_b2_03520_0001_0000400025_0000001_0 (protein)
chain: SSSSDEEEVSHLLFRALQLLEEGDKEEAEELVEEAKRIAEESNDPELERYVEIAEHFVKAHSSSS
B13: il10ra_site1_sap_33_mot_HHH_b2_07521_000000141_0001_20_37_H_._HHH_b2_01915_0001_0000700039_0000001_1_0001 (protein)
chain: SSSSSEEVEELLEQARELAEEGDFEEAAKLLLEALQIAAELQDPELLRLVWEVLHEVARLNSSSS
B14: il10ra_site1_sap_40_mot_HHH_b1_00102_af2_000000216_0001_43_57_H_._HHH_b1_07360_0001_0000500039_0000002_0_0001_af2pred_0001 (protein)
chain: SSSSSDEEELEEEAKRLMEELEKHGDPELFTRLAELAKLLAELGNPLFEEVAELLARLQSSSSSS
B15: il10ra_site1_sap_25_mot_HHH_b2_05540_000000178_0001_1_18_H_._ems_p1-15H-GBL-16H-GABBL-16H_0381_0001_0001_0001_0001_0000500025_0000002_0_0001 (protein)
chain: SSSSSDMEELYRRIAELLRRLREVSPEEREELLREAKELAEELNNEYLKRAIEHMARAVNSSSSS
B16: il10ra_site1_sap_27_mot_HHH_b2_02537_000000065_0001_1_20_H_._HHH_b2_03111_af2_0001_0000200010_0000001_0_0001 (protein)
chain: SSSSSAAEELKEIIEELLRLQREGDEEEFEKLIEEAERELKEKGDQLSLRIIEYILRLFHSSSSS
B17: il10ra_site1_normal_mot_HHH_b1_02062_000000185_0001_1_20_H_._HHH_b1_02799_af2_0001_0000300032_0000001_0 (protein)
chain: SSSSDELLQEVYELSREAAELDSDGDKEEAEKILEEAEEIAKELGNELFLFQVEYMLRLLKSSSS
B18: il10ra_site1_normal_mot_8756ee2cf497b5429c717dfc0c0bcfd6_0001_000000186_0001_1_13_H_._HHH_b2_02097_0001_0000100006_0000001_0 (protein)
chain: SSSSDLEEAIELVRRVVELLHEGNVEEARELVEEAEKVVEEAGNDVLRWQLEYLKRLLERDSSSS

Data on 18 molecules can be found in publication PMC10163288.

A selection follows. The true hit rate is not given. Unmarked numbers belong to inactive results.

The target of the assay is il10ra, Q13651. As to the kind of experiment: yeast display titration.
il10ra, Q13651, sequence (Q13651 whole entry): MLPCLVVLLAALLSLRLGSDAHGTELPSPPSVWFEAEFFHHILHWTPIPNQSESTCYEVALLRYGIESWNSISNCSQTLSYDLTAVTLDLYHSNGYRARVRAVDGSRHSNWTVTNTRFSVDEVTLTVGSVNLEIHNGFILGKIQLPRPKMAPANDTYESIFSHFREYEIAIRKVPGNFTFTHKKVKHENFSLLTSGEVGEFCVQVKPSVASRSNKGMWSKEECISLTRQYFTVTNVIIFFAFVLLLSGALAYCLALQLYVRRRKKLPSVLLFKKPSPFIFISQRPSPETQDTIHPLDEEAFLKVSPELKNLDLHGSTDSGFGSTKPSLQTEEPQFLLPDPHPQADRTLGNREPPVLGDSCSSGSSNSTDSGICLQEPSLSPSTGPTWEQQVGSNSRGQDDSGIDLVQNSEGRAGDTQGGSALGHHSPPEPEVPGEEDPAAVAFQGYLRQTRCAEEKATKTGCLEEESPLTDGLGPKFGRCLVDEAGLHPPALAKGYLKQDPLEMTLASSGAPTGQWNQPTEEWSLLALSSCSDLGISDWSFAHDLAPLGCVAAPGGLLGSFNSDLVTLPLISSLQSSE
The apparent Kd is the concentration giving half-maximal binding under the conditions of the assay. Regarding B1, the “apparent Kd” value was “no binding seen”.

In the case of B2, the “apparent Kd” value was “no binding seen”.

Consider B3, for which the “apparent Kd” value is “no binding seen”.

In the case of B4, the “apparent Kd” value was “no binding seen”.

On to B5, for which the “apparent Kd” value is “no binding seen”.

For the molecule B6, the “apparent Kd” value was “no binding seen”.

As for B7, the “apparent Kd” value was “no binding seen”.

For B8, the “apparent Kd” value was “no binding seen”.

As for B9, the “apparent Kd” value was “no binding seen”.

Regarding B10, the “apparent Kd” value is “no binding seen”.

In the case of B11, the “apparent Kd” value was “no binding seen”.

As to B12, the “apparent Kd” value is “no binding seen”.

For the molecule B13, the apparent Kd was greater than 2.78 µM.

For the molecule B14, the “apparent Kd” value is “no binding seen”.

For B15, the “apparent Kd” value is “no binding seen”.

Consider B16, for which the “apparent Kd” value was “no binding seen”.

Turning to B17, the “apparent Kd” value was “no binding seen”.

As to B18, the “apparent Kd” value was “no binding seen”.
